12-hLO inh = inhibitors of human 12-lipoxygenase (ALOX12); P18054; purified 12-hLO, xylenol orange hydroperoxide absorbance; Potency, µM (highest dose often 57.1 µM), most hits filed as inhibitors; 150,000 tested, 0.12% active; active means well fitted curve in the direction sought with a large enough effect; inconclusive means small, poorly fitted or top-dose-only effect, or another doubt; inactive means no such curve, though single readings can be large; an effect the other way counts as inactive or inconclusive; further: nearly all actives have a fitted effect of over 55% in size
Target sequence (P18054 whole entry, looked up): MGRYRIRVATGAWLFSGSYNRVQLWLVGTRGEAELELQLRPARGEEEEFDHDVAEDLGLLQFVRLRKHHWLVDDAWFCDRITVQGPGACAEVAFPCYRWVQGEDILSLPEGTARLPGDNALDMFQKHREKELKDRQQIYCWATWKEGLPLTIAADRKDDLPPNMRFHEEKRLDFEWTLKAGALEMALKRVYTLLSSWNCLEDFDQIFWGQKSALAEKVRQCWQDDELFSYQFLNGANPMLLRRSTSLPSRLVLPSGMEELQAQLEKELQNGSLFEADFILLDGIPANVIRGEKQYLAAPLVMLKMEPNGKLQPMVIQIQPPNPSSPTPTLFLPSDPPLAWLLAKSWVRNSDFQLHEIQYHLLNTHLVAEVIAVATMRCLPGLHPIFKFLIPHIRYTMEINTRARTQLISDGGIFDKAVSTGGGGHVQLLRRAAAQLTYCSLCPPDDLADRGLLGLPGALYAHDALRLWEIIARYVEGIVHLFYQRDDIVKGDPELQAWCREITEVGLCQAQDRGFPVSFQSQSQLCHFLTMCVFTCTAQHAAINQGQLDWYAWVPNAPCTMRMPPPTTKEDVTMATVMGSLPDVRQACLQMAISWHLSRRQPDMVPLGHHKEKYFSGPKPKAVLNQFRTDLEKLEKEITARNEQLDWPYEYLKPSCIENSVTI
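Purified human 12hLO (150 nM), preincubated 15 min with compound, then 40 uM arachidonic acid for 30 min, room temperature, Hepes pH 7.0 with 0.01% Triton X-100. Hydroperoxide detected by ferrous iron/xylenol orange; 573/405 nm absorbance ratio gives reaction progress.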
HPGD inh = blocks human HPGD enzyme activity; P15428; purified HPGD, NADH fluorescence kinetic, PGE2 substrate; Potency, µM, actives largely listed as inhibitors; 150,000 tested, 4.3% active; AID 894
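NADH formation kinetics: reaction with 30 uM PGE2 and 1 mM NAD+ (final), 20 nM enzyme, Tris-HCl pH 8 with Tween 20, after 15 min compound preincubation at room temperature. Fluorescence change, last versus first of five reads.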
PNC assembly inh = blocks assembly of the perinucleolar compartment; PC3M PTB-GFP, PNC prevalence imaging, 16 h; hits give low values; activity change (PNC), negative = inhibition, % at 10 µM; 140,000 tested, 3.1% active; AID 2417;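 active means readout at or below -70, meaning at least 70% loss of cells showing the perinucleolar compartment, a nuclear body marking cancer cells; inconclusive means readout between -30 and a set limit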
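Compounds are pinned in duplicate onto adhered PC3M cells stably expressing GFP-tagged PTB and incubated 16 h at 37 C. Cells are then fixed, nuclei stained with Hoechst, and PNC-positive cells counted.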
IMPase Li cell = membrane-permeable IMPase blocker, potentiated with lithium; AID 1457; Potency, µM (titrated, usually from 59.4 µM), most hits filed as inhibitors; 210,000 tested, 0.35% active; CHO-M1 cells, IP1 TR-FRET (IP-One), carbachol + lithium; active means well fitted curve in the direction sought with a large enough effect; inconclusive means small, poorly fitted or top-dose-only effect, or another doubt; inactive means no such curve, though single readings can be large; an effect the other way counts as inactive or inconclusive;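 further: IP1 builds up when IMPase is blocked and the TR-FRET signal falls; nearly all actives have a fitted effect of over 50% in size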
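Readout is a homogeneous TR-FRET IP1 immunoassay (Ex 320, Em 665 and 620), where raised cytosolic IP1 lowers signal. Cells were CHO-M1 treated 30 min at 37C with test compounds plus a little lithium; AC50 values came from Hill-equation fitting.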
ALDH1A1 block = ALDH1A1 (human) enzyme inhibition. 220,000 tested, 7.3% active. AID 1030. P00352. Potency, µM (doses to about 75.3 µM), most hits filed as inhibitors. Purified ALDH1A1, NADH fluorescence, propionaldehyde substrate
IMPase cell inh = membrane-permeable compound that blocks inositol monophosphatase | CHO-M1 cells, IP1 accumulation, HTRF TR-FRET ratio | inhibition (IP1 accumulation), % at 46.1 µM | 120,000 tested, under 10 active; active means well fitted curve in the direction sought with a large enough effect in the signal ratio, not every such curve was filed as active; inconclusive means small, poorly fitted or top-dose-only effect, or a change in a side signal; inactive means no such curve, though single readings can be large or run the other way; the % refers to the signal ratio;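 further: cells stimulated with carbachol in lithium chloride buffer; higher means more IMPase inhibition seen as more IP1 and lower FRET ratio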
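Measured: the HTRF emission ratio (665/620 nm) plus the 620 nm donor channel, each fitted to the Hill equation to give AC50. Cells were CHO-M1 given compounds up to 46 uM and a 30 min carbachol stimulation at 37C.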
Numbers stand for hits; . = inactive; ? = inconclusive; / = no result given; [ ] = remark or other dose. This is a sample that favours compounds with a hit; in the whole collection about 11% have one here. Unless noted, the call rests on the fitted dose curve; in most records, active means well fitted inhibition curve with a large enough effect (not every such curve was filed as active); inconclusive means small, poorly fitted or top-dose-only effect, or another doubt; inactive means no such curve, though single readings can be large or run the other way.

SMILES	12-hLO inh	HPGD inh	PNC assembly inh	IMPase Li cell	ALDH1A1 block	IMPase cell inh
O=C(COC(=O)CCCN1C(=O)c2cccc3cccc(c23)C1=O)Nc1cccc(C(F)(F)F)c1	.	?	-106	.	?	/
CC1=C(SCCC#N)S/C(=C2\SC(C)=C(SCCC#N)S2)S1	?	17.8µM	.	.	5.01µM	.
Cc1ccc(C(=O)N/N=C\C=C\c2ccccc2[N+](=O)[O-])cn1	/	/	/	.	7.9µM	/
Cc1cnc(CNc2ncnc3ccc(-c4ccccc4C#N)cc23)cn1	.	.	/	.	.	/
COc1cc(NC(=S)NCCC(c2ccccc2)c2ccccc2)cc(OC)c1	22µM	.	.	.	?	/
COc1cccc(Nc2ncc3nc(C)c(=O)n(Cc4cccs4)c3n2)c1	/	/	/	.	?	/
O=C(c1ccco1)N1CCN(C(=O)C(Cc2ccccc2)NS(=O)(=O)c2cccs2)CC1 (stereo not given)	.	.	.	.	14µM	.
O=C(CSc1nnc(-c2ccncc2)o1)c1cccc([N+](=O)[O-])c1	/	/	/	.	14µM	/
CC(C)=NO[C@@H](C)CN1CCCCc2nc(C)c(C)cc21	/	/	/	/	.[13.5 µM]	/
CCC(=O)N(CCC(c1ccccc1)c1ccco1)Cc1cccs1 (stereo not given)	.	.	.	.	8.91µM	.
Nc1nc2ccccc2n1/N=C/c1ccc(-c2ccccc2)o1	.	.	.	.	.	.
CC1=NN(c2ccccc2)C(=O)[C@@H]1N=Nc1ccc(S(N)(=O)=O)cc1	.[11.4 µM]	.	/	.	.[13.5 µM]	/
CC1=C(C(N)=O)N2C(=O)[C@@H](NC(=O)Cc3ccccc3)C2SC1 (stereo not given in full)	/	.	/	.	?	/
Cc1ccnc(NC(=O)c2cc(-n3cnnc3)ccc2Cl)c1	.	.	-100	.	.	.
Cc1cccc(Oc2ccc(NC(=O)C3CC=CCC3C(=O)O)cc2)c1 (stereo not given)	/	/	/	.	1.8µM	/
CCC(=O)Nc1cc2nn(-c3ccc(OC)cc3)nc2cc1C	.	?	?	11.2µM	?	.
CCOc1ccccc1-n1c(=S)sc2c(=O)n(-c3ccc(C)cc3)c(=S)[nH]c21	/	/	/	.	7.9µM	/
COCc1cc(C)nc(Nc2ccc(C)c(C)c2)c1C#N	.	/	.	/	28µM	?
COc1cc(Sc2ccc(C)cc2)c(OC)cc1N	.	28µM	.	.	3.5µM	.
Cc1ccc(-c2nnc(Nc3ccc(O)cc3)c3ccccc23)cc1S(=O)(=O)N1CCCCC1	/	/	/	/	/	.
COc1cccc(-c2cc(N(C)Cc3ccco3)ncn2)c1	/	/	/	.	?	/
CS(=O)(=O)c1ccc(Sc2nc3ccccc3[nH]2)c([N+](=O)[O-])c1	.	.	?	.	.	.
Cc1ccc(S(=O)(=O)N2CCC(C)CC2)cc1[N+](=O)[O-]	/	/	/	.	?	/
O=C(c1ccccc1Cl)N1CCCC(c2nc3c(nnn3Cc3ccccc3)c(=O)[nH]2)C1 (stereo not given)	.	16µM	.	.	.	.
CCOC(=O)/C(=N\Nc1ccccc1)S(=O)(=O)c1ccccc1	.	14.1µM	?	.	15.8µM	.
SMILES	12-hLO inh	HPGD inh	PNC assembly inh	IMPase Li cell	ALDH1A1 block	IMPase cell inh
COc1ccccc1-c1ccc(NC2CCCC2)nn1	.	6.31µM	.	.	.	.
O=c1oc2ccccc2c(O)c1/C=N/c1ncccn1	?	?	.	.	?	.
O=C(COC(=O)c1ccc(O)cc1)NCc1ccc2c(c1)OCO2	/	/	/	.	.	/
O=C(CSc1ccc(-c2ccco2)nn1)c1cccc([N+](=O)[O-])c1	.	.	.	.	22.4µM	/
COC(=O)c1nn(-c2ccc(OC)cc2)c(=O)c2c(N)sc(C)c12	.	.	.	.	7.9µM	/
CC1(C)CC(=O)c2sc(NS(=O)(=O)c3ccccc3)nc2C1	/	/	/	.	.	/
c1ccc(-c2cnc(CSc3nnc4ccccn34)o2)cc1	.	.	.	.	?	.
O=[N+]([O-])c1ccc2c(N=Nc3ccc4ccccc4c3O)c(O)cc(S(=O)(=O)O)c2c1	?	2.8µM	/	.	.[13.5 µM]	/

Screening results as filed in PubChem.
